In the library only some 7.3% were active in any assay of this set; here they are far more common.
ELG1 genotoxic = genotoxicity induction in ELG1-luciferase HEK293T cells; HEK293T ELG1-luciferase reporter, luminescence, 16 h; Potency, µM (highest dose often 46 µM), inactives show at the top dose activity change, positive = activation, usual class: activators; hit rate 1.3% among 330,000; AID 504466; also: % of control where 0% means no effect; nearly all actives have a fitted effect of over 60% in size
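Quantitative HTS format in 1536-well plates. HEK293T ELG1-luciferase reporter cells receive test compound and are incubated 16 hr at 37 °C, 5% CO2; ONE-Glo added, 30 min room temperature, then luminescence read.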
SMN2 splice enh = enhancers of SMN2 splice variant expression; hit rate 2.8% among 210,000; Potency, µM (highest dose often 46.1 µM), for inactives: top-dose activity change, positive = activation, most hits filed as activators; AID 1458; HEK293 SMN2-luciferase splicing reporter, luminescence, 30-36 h; also: % of control where 0% means no effect; nearly all actives have a fitted effect of over 55% in size
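HEK293 cells carry an SMN2 minigene-luciferase reporter in which exon 7 inclusion puts luciferase in frame. Cells were seeded at 2000 cells/well, attached for 10-12 hours, then exposed to compounds for 30-36 hours at 37C before ONE-Glo luminescence.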
Rab9 promoter act = activates the Rab9 promoter. Huh7 Rab9 promoter-luciferase reporter, luminescence, 24 h. Potency, µM (series often up to 9.22 µM), without a hit: at the top dose activation, negative = inhibition, hits mostly activators. hit rate 2.8% among 320,000. AID 485297; also: % of control where 0% means no effect; nearly all actives have a fitted effect of over 60% in size
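Steps: seed 1500 Huh7 Rab9-luc cells per well, rest 2 h at 37 °C; add compound in DMSO; incubate 24 h; add luciferase reagent, 10 min ambient; read luminescence.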
NPC1 promoter act = activators of NPC1 promoter; Huh7 NPC1 promoter luciferase reporter, 24 h; Potency, µM (top dose mostly 9.22 µM), for inactives: at the highest dose activation, actives largely listed as activators; hit rate 2.4% among 320,000; also: % of control where 0% means no effect; nearly all actives have a fitted effect of over 60% in size
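Cells: Huh7 expressing luciferase under the NPC1 promoter, 1500/well. Seeded 2 h, compound added, incubated 24 h at 37 °C. Luciferase reagent, 10 min ambient, then luminescence.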
uPA surface inh = blocks generation of uPA at the cell surface | cell surface uPA generation assay, qHTS | Potency, µM (highest dose often 38.3 µM), inactives show at the top dose activity change, negative = inhibition, most hits filed as inhibitors | hit rate 0.31% among 330,000 | AID 540303; active = well fitted inhibition curve with a large enough effect; inconclusive = small, poorly fitted or top-dose-only effect; inactive = no such curve, though single readings can be large or run the other way; tested in mouse RAW 264.7 cells; also: % is scaled to controls: 0 for no effect and ±100 for the full control effect; nearly all actives have a fitted effect of over 55% in size
FLuc counter = firefly luciferase modulation, counter-screen for miR-21 project; P08659; purified FLuc, Km substrates, luminescence inhibition; Potency, µM (doses to about 57.5 µM), for the others: at the highest dose activity change, negative = inhibition, actives largely listed as inhibitors; hit rate 6.9% among 360,000; AID 588342;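 also: plate controls were vehicle for no effect and reference inhibitor for full effect; nearly all actives have a fitted effect of over 55% in size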
Target sequence (P08659 whole entry, looked up): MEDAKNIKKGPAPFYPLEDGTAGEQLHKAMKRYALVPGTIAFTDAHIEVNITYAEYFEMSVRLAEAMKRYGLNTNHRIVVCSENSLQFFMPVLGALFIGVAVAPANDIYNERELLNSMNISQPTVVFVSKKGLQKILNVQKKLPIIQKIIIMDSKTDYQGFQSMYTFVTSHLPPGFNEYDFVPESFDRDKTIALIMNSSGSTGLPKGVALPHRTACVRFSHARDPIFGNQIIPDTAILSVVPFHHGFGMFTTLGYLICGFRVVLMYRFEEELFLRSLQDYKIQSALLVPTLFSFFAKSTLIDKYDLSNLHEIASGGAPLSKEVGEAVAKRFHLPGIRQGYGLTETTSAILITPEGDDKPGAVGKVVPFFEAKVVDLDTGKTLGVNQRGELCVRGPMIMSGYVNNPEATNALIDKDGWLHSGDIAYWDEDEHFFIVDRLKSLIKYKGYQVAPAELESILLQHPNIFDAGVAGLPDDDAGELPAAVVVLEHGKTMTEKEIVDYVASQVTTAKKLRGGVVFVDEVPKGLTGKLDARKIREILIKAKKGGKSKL
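Purified P. pyralis luciferase (10nM final) with 10uM D-luciferin and 10uM ATP (Km levels) in 50mM Tris acetate pH 7.5, 10mM Mg acetate, 0.01% Tween-20, 0.05% BSA; qHTS 6-point titration, ~60 µM downward; luminescence read.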
The depositor's hits bear a star; u = inconclusive; x = no result given; [ ] = remark or other dose. Unless noted, calls follow the shape of the dose curve; as a rule, active = well fitted curve in the direction sought with a large enough effect; inconclusive = small, poorly fitted or top-dose-only effect, or another doubt; inactive = no such curve, though single readings can be large; an effect the other way counts as inactive or inconclusive. Potency is read from the fitted curve at half-maximal effect.

SMILES	ELG1 genotoxic	SMN2 splice enh	Rab9 promoter act	NPC1 promoter act	uPA surface inh	FLuc counter
O=C(Nc1cccc(N2C(=O)C3CCCCC3C2=O)c1)c1ccccc1 (centres undefined)	5.9%	x	-5.7%	1.6%	-3.7%	19µM*
N#Cc1ccc(C(=O)Nc2ccc3ccccc3c2)cc1	u	x	0.447µM*	0.355µM*	-4.0%	1.35µM*
Cc1cc(O)ccc1N/C=C/c1onc(C)c1[N+](=O)[O-]	u	20µM*	2.51µM*	3.16µM*	-4.0%	u
C/C(=N/NC(=O)c1ccc(C(C)(C)C)cc1)c1cccnc1	x	x	x	x	-4.4%	x
C/C(=N\Nc1nc2c(s1)CCCC2)c1ccccc1	u	11.2µM*	3.55µM*	u	4.4%	1.07µM*
Clc1ccc(N2CCN(c3ncnc4c3cnn4-c3ccccc3)CC2)cc1Cl	x	x	x	x	x	-2.1%
Cc1ccc(-c2cc(C(=O)NCc3ccco3)no2)cc1	u	u	2.24µM*	2.82µM*	-10.8%	u
O=C(NCCc1ccccc1Cl)c1cc(COc2ccc(F)cc2F)on1	x	x	x	x	4.5%	x
Cc1ccc(S(=O)(=O)Oc2cc(S(=O)(=O)O)cc3cc(S(=O)(=O)O)cc(N)c23)cc1	x	2.4%[9.22 µM]	x	x	x	x
Cc1c(Cl)cccc1-n1ncc(C(=O)Nc2ccc(Br)cc2F)c1C1CCNCC1	x	x	x	x	x	-4.9%
O=C(O)c1ccc(CSc2nc3ccccc3o2)cc1	4.6%	-9.8%	0.2%	-1.2%	2.4%	19µM*
O=c1oc2ccccc2cc1-c1csc(NN=C2CCCCC2)n1	14.5%	u	u	u	-4.2%	13.5µM*
CC(=O)COc1ccc2c(C)c(C)c(=O)oc2c1	u	-7.1%	u	6.1%	-4.4%	0.5%
CC1CCc2c(sc3nc(-c4cc5ccccc5oc4=O)nc(Cl)c23)C1 (centres undefined)	x	2.0%	x	x	x	2.39µM*
CCn1nc(NS(=O)(=O)c2ccccc2)c2cc3ccc(C)cc3nc21	0.3%	x	-5.8%	-3.7%	-10.8%	u
CC1CCCN(C(=O)CNC(=O)c2sc3ccccc3c2Cl)C1 (centres undefined)	u	x	2.51µM*	u	-1.8%	15.1µM*
Cc1ccc(C(=O)OCc2cc(=O)n3nc(CC(C)C)sc3n2)cc1	x	x	x	x	x	-6.4%
CC(OC(=O)C1CC(=O)N(Cc2ccccc2)C1)C(=O)Nc1cccc(C#N)c1 (centres undefined)	2.5%	x	15.6%	-1.6%	2.1%	-0.5%
COc1ccc(/C=C/C(=O)Nc2ccccc2C(=O)O)cc1OC	u	-26.2%	0.891µM*	1.41µM*	u	0.151µM*
CCN(CC)c1ccc(/C=C/C(=O)c2ccc(Br)cc2)cc1	0.8%	-3.2%	-1.6%	-10.0%	2.9%	16.9µM*
CCCCC(=O)Nc1cc(C(=O)NCCc2ccccc2)ccc1Cl	u	7.94µM*	2.51µM*	2.24µM*	9.8%	-4.2%
N#C/C(=C/c1cccnc1)c1ccccc1	4.2%	x	2.9%	4.5%	-4.0%	-16.2%
COc1cccc(N=c2oc3ccccc3cc2-c2nc3ccccc3[nH]2)c1	u	15.8µM*	1.58µM*	3.16µM*	-8.4%	9.53µM*
COC(=O)Nc1nc2c(C)cccc2s1	1.3%	-7.6%	11.4%	3.1%	x	-19.7%
CSc1nsc2nc(=O)c(/C=C3\C(C)=Nc4ccccc43)c(N)n12	-5.2%	7.4%	22.5%	8.6%	6.2%	15.1µM*
SMILES	ELG1 genotoxic	SMN2 splice enh	Rab9 promoter act	NPC1 promoter act	uPA surface inh	FLuc counter
Cn1nccc1C(=O)Nc1ccc2c(c1)OCCO2	u	x	1.58µM*	3.16µM*	-29.7%	12µM*
COc1cccc2cc(C(=O)N3CCCCC3C)c(=O)oc12 (centres undefined)	2.9%	-2.0%	-1.7%	-5.3%	3.4%	-0.4%
Cc1ccc(-c2cn(-c3ccccc3)c(SCC(N)=O)n2)cc1C	14.2%	10.6%	17.7%	11.9%	11.7%	u
COc1ccc2c(c1)cc1c(=O)n(CC(=O)NCCCc3ccccc3)nc(C)n12	x	3.4%	x	x	x	0.1%
CC(c1ccco1)N(C(=O)COc1ccc(Cl)cc1)c1ccccn1 (centres undefined)	8.91µM*	u	24.3%	11.6%	0.7%	21.3µM*
O=C(Nc1nc2ccc([N+](=O)[O-])cc2s1)c1c(F)cccc1F	-1.1%	u	18.8%	22.9%	-0.6%	8.49µM*
Cc1ccc(C(=O)OCC(=O)N2CC(C)CC(C)C2)cc1S(=O)(=O)N1CCOCC1 (centres undefined)	1.1%	x	0.4%	3.7%	-3.5%	-1.3%
CCn1c(C)cc(C(=O)CSc2nnnn2C2CCCC2)c1C	u	x	0.708µM*	0.708µM*	0.2%	1.9µM*
CCC(C(=O)Nc1ccccc1OC)n1c(C(=O)OC)cc2sc(Cl)cc21 (centres undefined)	x	-16.9%	x	x	x	-7.9%
c1ccc(CCSc2ncnc3nc[nH]c23)cc1	6.8%	-6.7%	u	u	u	15.1µM*
CCOC(=O)c1ccc(N=c2sc(C(=O)OC)cc(=O)n2-c2ccc(C(=O)OCC)cc2)cc1	u	-38.9%	-13.6%	-6.4%	u	-19.2%
Cc1cc(C(=O)COC(=O)c2n[nH]c(=O)c3ccccc23)c(C)n1C	u	x	23.6%	15.7%	-25.9%	1.69µM*
Cc1ccc(CCNS(=O)(=O)c2ccc3c(c2)CC(C)N3C(=O)C2CCC2)cc1 (centres undefined)	x	x	x	x	x	-13.2%
Cc1ccc(NC(=O)COC(=O)c2ccco2)cc1C	1.3%	x	-3.5%	-1.3%	6.0%	u
Cc1ccc(OCCCSc2n[nH]c(N)n2)cc1	11.6%	x	4.8%	-2.5%	-16.4%	u
COc1ccc(-c2oc3ncn4nc(COc5ccccc5C)nc4c3c2-c2ccc(OC)cc2)cc1	x	-0.5%	x	x	x	0.0%
CC(C)C[C@@H](CC(=O)N[C@@H](CCC(=O)O)CC(=O)O)NC(=O)[C@@H]1CCCC[C@H]1NC(=O)C[C@@H](NC(=O)C[C@H](Cc1c[nH]c2ccccc12)NC(=O)[C@@H]1CNCC[C@H]1N)C(C)C	x	6.2%	x	x	x	x
Cc1ccc(Cl)cc1-n1c(=O)c2sc3ccccc3c2n(Cc2ccccc2)c1=O	x	7.4%	x	x	x	-1.0%
CN1CCN(C(CNC(=O)C(=O)Nc2cccc(Cl)c2)c2ccc3c(c2)OCO3)CC1 (centres undefined)	x	x	x	x	x	1.4%
O=C(O)C1Cc2c([nH]c3ccccc23)C(c2coc3ccccc3c2=O)N1 (centres undefined)	x	-4.0%	x	x	x	x
Oc1c(C=C2N=c3ccccc3=N2)sc(=S)n1-c1ccccc1	-0.4%	-23.6%	-3.2%	-5.3%	2.0%	-8.2%
CCOC(=O)c1cc2c(nc1N)CC(C)(C)OC2	14.8%	-2.3%	11.4%	0.4%	-0.7%	u
COc1cccc(CC(=O)Nc2nc3ccccc3[nH]2)c1	1.5%	-0.2%	1.3%[1.84 µM]	0.3%	2.5%	0.2%
COc1ccc(C(=O)c2cn(Cc3ccc(F)cc3)c3ccc(C)cc3c2=O)cc1	x	-15.9%	x	x	x	3.5%
COc1ccc(C)c2sc(=NC(=O)C(C)C)n(C)c12	2.3%	-16.4%	2.2%	6.3%	14.7%	-0.5%
O=C(/C=C/c1ccc(Cl)cc1)NCc1ccco1	12.2%	24.0%	20.9%	5.7%	3.5%	13.5µM*
Nc1cc(-c2ccc(Cl)cc2)nn1-c1ccccc1	u	14.1µM*	3.16µM*	3.16µM*	-0.8%	6.01µM*

High-throughput results from PubChem.
